Structures are written as SMILES. Where “and” joins values, the source holds several entries; their conditions need not be identical. Equal entries are not always repeated. Results filed as inconclusive are left out. Calls of active or inactive are those of the source. Unless noted, calls follow the shape of the full dose curve.

One assay can be described thus: Validation of Assay for Modulators of Lamin A Splicing (AID 1459; active = well fitted curve in the direction sought with a large enough effect in the signal ratio; the % refers to the signal ratio;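 also: cells exposed to compound for two days before reading; 0% is about no effect; ratio rise marks activators and ratio drop marks inhibitors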). The note with it: Lamin A splicing dual RFP/GFP fluorescence reporter; series mostly up to 9.22 µM. The gist of the method: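 Readout: ratio of GFP (500-530 nm) to RFP (575-640 nm) total object intensity by 488 nm laser-scanning cytometry after 48 hrs. Cells were HeLa S3 clones carrying lamin A-EGFP minigene plus DsRed2 viability reporter; vehicle 0.5% DMSO final.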
As to `CSC(=N)N`, the result was inactive.

As for `COc1cc(/C=C(\C#N)C(=O)c2ccc(O)c(O)c2)cc(I)c1O`, the call was inactive.

Consider `O=C(O)C1=CCCN(CCON=C(c2ccccc2)c2ccccc2)C1`, for which the compound was called inactive.

A short description of a further assay: qHTS Assay for Lipid Storage Modulators (AID 1519). As to activity change, negative = inhibition: % is scaled to controls: 0 for no effect and ±100 for the full control effect. The conditions noted are these: Drosophila S3 cells, BODIPY lipid droplet/cell ratio, laser cytometry; at 57.5 µM (top of the series); cells loaded with oleic acid. The gist of the method:
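Cells seeded at 5,000 per well were treated with compounds over a concentration series and loaded with oleic acid (400 uM, as added). Lipid droplet fluorescence (488 nm excitation, 500-530 nm channel) was read by laser-scanning cytometry and normalized to 20 uM Triacsin C.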
On the technique in general: Quantitative high-throughput screening tests each substance at several concentrations.
As to `O=C(O)/C(=C/c1c(C(=O)O)[nH]c2cc(Cl)cc(Cl)c12)c1ccccc1`, the activity change, negative = inhibition was 0.679% (inactive).

`CC1=C(/C=C/C(C)=C/C=C/C(C)=C\C(=O)O)C(C)(C)CCC1`: the activity change, negative = inhibition is 6.72% (inactive).

On to `O=C(O)CCC(=O)N1CCCC1C(=O)O` (configuration not stated), for which the activity change, negative = inhibition is -1.81% (inactive).

With `N=C(N)c1ccccc1`, the activity change, negative = inhibition is 0.991% (inactive).

Take `Cc1nc(N=Nc2ccc(S(=O)(=O)O)cc2S(=O)(=O)O)c(COP(=O)(O)O)c(C=O)c1O`: the activity change, negative = inhibition is 0.0773% (inactive) and 2.25% (inactive).

For `N=S(=O)(O)Cc1noc2ccccc12`, the activity change, negative = inhibition is -0.718% (inactive).

As to `O=[N+]([O-])c1cccc2cn[nH]c12`, the activity change, negative = inhibition was 13.6% (inactive).

Regarding `C[C@@H](NCCc1ccc(O)cc1)[C@@H](O)c1ccc(O)cc1`, the activity change, negative = inhibition is 1.71% (inactive).

Turning to `CC[N+](CC)(CC)CC(=O)Nc1c(C)cccc1C`, the activity change, negative = inhibition was 4.67% (inactive).

As for `O=C(O)c1cc2cc(F)ccc2[nH]1`, the activity change, negative = inhibition is 8.59% (inactive) and -0.743% (inactive).

`O=C(O)C1=CCCNC1`: the activity change, negative = inhibition was 5.3% (inactive) and 2.39% (inactive) and 0.0791% (inactive).

Consider `CNc1cc(NS(=O)(=O)c2ccc(N)cc2)nc(NC)n1`, for which the activity change, negative = inhibition was 0.422% (inactive).

Regarding `CN1C2CCC1CC(OC(c1ccccc1)c1ccccc1)C2` (configuration not stated), the activity change, negative = inhibition was -0.901% (inactive).

On to `NC/C=C\C(=O)O`, for which the activity change, negative = inhibition is 4.68% (inactive) and 0.384% (inactive).

As to `CN1CCN(c2nc3cc(C(F)(F)F)ccc3n3cccc23)CC1`, the activity change, negative = inhibition was 2.45% (inactive).

On to `CCSC(=N)N`, for which the activity change, negative = inhibition was 3.43% (inactive) and 3.42% (inactive) and 1.1% (inactive).

As to `Nc1ccc(-c2nc3ccc(-c4nc5ccc(N)cc5[nH]4)cc3[nH]2)cc1`, the activity change, negative = inhibition is -0.707% (inactive).

Consider `O=C(O)c1cccnc1C(=O)O`, for which the activity change, negative = inhibition was 1.68% (inactive).

In the case of `c1ccc(CN2CCC3(CCCc4ccccc43)CC2)cc1`, the activity change, negative = inhibition was -2.7% (inactive).

For `Oc1cc2c(cc1O)C(c1ccccc1)CNCC2` (configuration not stated), the activity change, negative = inhibition is 4.39% (inactive) and 0.147% (inactive).

Turning to `CCCC[C@@]1(C2CCCC2)Cc2cc(OCC(=O)O)c(Cl)c(Cl)c2C1=O`, the activity change, negative = inhibition is -1.19% (inactive).

In the case of `NS(=O)(=O)c1cccc2c1c([N+](=O)[O-])cc1nc(O)c(O)nc12`, the activity change, negative = inhibition is -1.05% (inactive) and 1.23% (inactive).

As for `Cc1nc(N=Nc2ccc(C(=O)O)cc2)c(COP(=O)(O)O)c(C=O)c1O`, the activity change, negative = inhibition was -0.137% (inactive).

In the case of `N[C@@H](CCC(=O)N[C@H](CSN=O)C(=O)NCC(=O)O)C(=O)O`, the activity change, negative = inhibition is 0.446% (inactive).

As for `CCCCCCC/C=C\CCCCCCCCC(=O)O`, the activity change, negative = inhibition is -0.534% (inactive).

On to `NCCCCN=C(N)N`, for which the activity change, negative = inhibition is 6.41% (inactive).

Consider `Cc1cc2c(cc1Cl)N(C(=O)Nc1ccnc3ccccc13)CC2`, for which the activity change, negative = inhibition is 3.56% (inactive).

`CC(=O)NNC(=O)N1Cc2ccccc2Oc2ccc(Cl)cc21`: the activity change, negative = inhibition was 3.63% (inactive) and -0.28% (inactive).

For the compound `CC1CCN(CC[C@H]2CCCN2S(=O)(=O)c2cccc(O)c2)CC1`, the activity change, negative = inhibition was 5.39% (inactive) and 1.08% (inactive).

On to `CCCCCCCCCCCCCCC[C@H](O)[C@H](N)CO`, for which the activity change, negative = inhibition is -9.53% (inactive).

With `Cn1c(=O)[nH]c2ncn(C)c2c1=O`, the activity change, negative = inhibition was 0.383% (inactive).

For the compound `CCC(=O)N1CCN(C(=O)c2ccccc2)CC1`, the activity change, negative = inhibition was 0.685% (inactive).

As to `O=c1[nH]ccc2c(O)cccc12`, the activity change, negative = inhibition is 1.52% (inactive).

As to `O=c1onc2n1-c1cc(Br)ccc1OC2`, the activity change, negative = inhibition is 3.14% (inactive).

Take `CSC(=N)N`: the activity change, negative = inhibition is -0.307% (inactive).

As for `COc1cc(/C=C(\C#N)C(=O)c2ccc(O)c(O)c2)cc(I)c1O`, the activity change, negative = inhibition was -0.482% (inactive).

For `O=C(O)C1=CCCN(CCON=C(c2ccccc2)c2ccccc2)C1`, the activity change, negative = inhibition was 3.28% (inactive) and 2.71% (inactive).

Still in this assay, the particulars now being: Drosophila S3 cells, BODIPY lipid droplet/cell ratio, laser cytometry; measured here: cell count channel max response; cells loaded with oleic acid.
For the compound `O=C(O)/C(=C/c1c(C(=O)O)[nH]c2cc(Cl)cc(Cl)c12)c1ccccc1`, the max response was -8.09%.

As to `CC1=C(/C=C/C(C)=C/C=C/C(C)=C\C(=O)O)C(C)(C)CCC1`, the max response came to 3.57%.

On to `O=C(O)CCC(=O)N1CCCC1C(=O)O` (configuration not stated), for which the max response amounted to 29.3%.

With `N=C(N)c1ccccc1`, the max response worked out at 9.53%.

Consider `Cc1nc(N=Nc2ccc(S(=O)(=O)O)cc2S(=O)(=O)O)c(COP(=O)(O)O)c(C=O)c1O`, for which the max response is -1.61% and 6.03%.

With `N=S(=O)(O)Cc1noc2ccccc12`, the max response was 21.5%.

With `O=[N+]([O-])c1cccc2cn[nH]c12`, the max response turned out to be 18.6%.

Turning to `C[C@@H](NCCc1ccc(O)cc1)[C@@H](O)c1ccc(O)cc1`, the max response is -16.7%.

`CC[N+](CC)(CC)CC(=O)Nc1c(C)cccc1C`: the max response was -3.7%.

For `O=C(O)c1cc2cc(F)ccc2[nH]1`, the max response was 14.4% and 31%.

Take `O=C(O)C1=CCCNC1`: the max response was 11.8% and 11.1% and -5.85%.

As to `CNc1cc(NS(=O)(=O)c2ccc(N)cc2)nc(NC)n1`, the max response was -14.7%.

Turning to `CN1C2CCC1CC(OC(c1ccccc1)c1ccccc1)C2` (configuration not stated), the max response is -8.64%.

As for `NC/C=C\C(=O)O`, the max response is -7.52% and 26.3%.

On to `CN1CCN(c2nc3cc(C(F)(F)F)ccc3n3cccc23)CC1`, for which the max response turned out to be 18.9%.

As to `CCSC(=N)N`, the max response was 11.3% and -10.8% and -6.69%.

With `Nc1ccc(-c2nc3ccc(-c4nc5ccc(N)cc5[nH]4)cc3[nH]2)cc1`, the max response was -29.1%.

As to `O=C(O)c1cccnc1C(=O)O`, the max response turned out to be 9.96%.

Turning to `c1ccc(CN2CCC3(CCCc4ccccc43)CC2)cc1`, the max response was -38%.

`Oc1cc2c(cc1O)C(c1ccccc1)CNCC2` (configuration not stated): the max response is 1.14% and -18.7%.

Turning to `CCCC[C@@]1(C2CCCC2)Cc2cc(OCC(=O)O)c(Cl)c(Cl)c2C1=O`, the max response is -23.6%.

With `NS(=O)(=O)c1cccc2c1c([N+](=O)[O-])cc1nc(O)c(O)nc12`, the max response was -22.6% and 10.1%.

`Cc1nc(N=Nc2ccc(C(=O)O)cc2)c(COP(=O)(O)O)c(C=O)c1O`: the max response is -21.8%.

For `N[C@@H](CCC(=O)N[C@H](CSN=O)C(=O)NCC(=O)O)C(=O)O`, the max response was -20.1%.

Regarding `CCCCCCC/C=C\CCCCCCCCC(=O)O`, the max response was -11.1%.

As for `NCCCCN=C(N)N`, the max response amounted to 4.55%.

Regarding `Cc1cc2c(cc1Cl)N(C(=O)Nc1ccnc3ccccc13)CC2`, the max response amounted to 57.9%.

Regarding `CC(=O)NNC(=O)N1Cc2ccccc2Oc2ccc(Cl)cc21`, the max response was -1.09% and 39.5%.

For `CC1CCN(CC[C@H]2CCCN2S(=O)(=O)c2cccc(O)c2)CC1`, the max response is 7.6% and -15.4%.

As for `CCCCCCCCCCCCCCC[C@H](O)[C@H](N)CO`, the max response is -83.5%.

For the compound `Cn1c(=O)[nH]c2ncn(C)c2c1=O`, the max response was 10.7%.

Take `CCC(=O)N1CCN(C(=O)c2ccccc2)CC1`: the max response is -9.69%.

Consider `O=c1[nH]ccc2c(O)cccc12`, for which the max response was -28%.

For the compound `O=c1onc2n1-c1cc(Br)ccc1OC2`, the max response is 64.2%.

For the compound `CSC(=N)N`, the max response was 53.5%.

Take `COc1cc(/C=C(\C#N)C(=O)c2ccc(O)c(O)c2)cc(I)c1O`: the max response is 28.4%.

For the compound `O=C(O)C1=CCCN(CCON=C(c2ccccc2)c2ccccc2)C1`, the max response was -11.1% and 10.2%.

(Values after PubChem BioAssay (NCATS).)
